Measured values as given in PubChem BioAssay (NCATS).
Inconclusive results are not listed. Entries that show only a call come without a potency. A number with no mark means an inactive call. Active and inactive are the calls of the source. The call rests on the fitted dose curve; in most records, active means well fitted curve in the direction sought with a large enough effect; inconclusive means small, poorly fitted or top-dose-only effect, or another doubt; inactive means no such curve, though single readings can be large; an effect the other way counts as inactive or inconclusive.

Columns and labels:
[1] = target: ATP-dependent 6-phosphofructokinase (Trypanosoma brucei brucei) (UniProt O15648); experiment: qHTS Assay to Find Inhibitors of T. brucei phosphofructokinase: hit validation (AID 492961);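 further: luminescence reports ADP formed as PFK phosphorylates fructose-6-phosphate with ATP; series mostly up to about 51 µM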
Sequence of ATP-dependent 6-phosphofructokinase (Trypanosoma brucei brucei) (O15648 whole entry, looked up): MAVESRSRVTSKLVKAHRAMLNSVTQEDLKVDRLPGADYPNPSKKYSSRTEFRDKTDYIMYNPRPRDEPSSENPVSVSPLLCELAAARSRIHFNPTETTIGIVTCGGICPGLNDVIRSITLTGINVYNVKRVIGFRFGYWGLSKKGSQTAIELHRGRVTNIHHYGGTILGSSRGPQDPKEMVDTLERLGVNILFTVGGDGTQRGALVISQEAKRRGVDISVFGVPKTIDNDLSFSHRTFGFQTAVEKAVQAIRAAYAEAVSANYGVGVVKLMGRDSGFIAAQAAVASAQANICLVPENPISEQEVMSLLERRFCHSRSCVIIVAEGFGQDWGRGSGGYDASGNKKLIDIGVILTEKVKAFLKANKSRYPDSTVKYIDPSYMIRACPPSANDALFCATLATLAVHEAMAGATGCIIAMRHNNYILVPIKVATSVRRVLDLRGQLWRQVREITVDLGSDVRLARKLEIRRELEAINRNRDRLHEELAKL
How it was run: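 Compounds titrated; %activity normalized to 0x and 1x enzyme controls, curve-fitted. Readout: ADP-Glo luminescence after 45 min room-temperature reaction of 1.25 nM PFK, 0.1 mM ATP, 0.5 mM F6P, pH 8.0.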

[2] = target: Ubiquitin carboxyl-terminal hydrolase 1 (Homo sapiens) (UniProt O94782); experiment: Inhibitors of USP1/UAF1: Pilot qHTS (AID 504865); further: nearly all actives have a fitted effect of over 35% in size; further: potency means the concentration at half of the fitted maximal effect
Sequence of Ubiquitin carboxyl-terminal hydrolase 1 (Homo sapiens) (O94782 whole entry, looked up): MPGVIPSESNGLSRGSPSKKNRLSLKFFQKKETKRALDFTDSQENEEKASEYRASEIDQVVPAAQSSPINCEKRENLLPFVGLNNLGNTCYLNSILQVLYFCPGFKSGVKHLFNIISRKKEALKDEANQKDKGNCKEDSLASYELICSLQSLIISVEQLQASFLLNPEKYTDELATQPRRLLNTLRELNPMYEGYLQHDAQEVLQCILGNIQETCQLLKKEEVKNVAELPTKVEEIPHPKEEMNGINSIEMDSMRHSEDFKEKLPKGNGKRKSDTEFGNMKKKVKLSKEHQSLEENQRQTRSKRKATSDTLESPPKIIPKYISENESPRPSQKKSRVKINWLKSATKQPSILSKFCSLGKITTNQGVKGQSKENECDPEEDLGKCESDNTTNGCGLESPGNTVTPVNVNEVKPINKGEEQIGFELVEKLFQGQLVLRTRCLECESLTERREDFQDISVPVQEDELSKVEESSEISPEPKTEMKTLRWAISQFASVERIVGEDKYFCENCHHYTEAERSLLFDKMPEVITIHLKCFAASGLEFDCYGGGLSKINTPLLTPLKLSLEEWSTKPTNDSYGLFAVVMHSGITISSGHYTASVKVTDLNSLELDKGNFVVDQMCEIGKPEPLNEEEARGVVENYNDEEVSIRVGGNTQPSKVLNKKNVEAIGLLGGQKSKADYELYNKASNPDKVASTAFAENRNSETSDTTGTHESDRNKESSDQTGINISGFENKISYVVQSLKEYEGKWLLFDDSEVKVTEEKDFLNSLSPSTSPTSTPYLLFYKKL
How it was run: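 In 50mM HEPES pH 7.8 containing 0.5mM EDTA, 1mM TCEP, 0.1 mg/ml BSA and 0.01% Tween-20, 1nM USP1/UAF1 is exposed to compound for 15 min, then Ub-Rho (150nM final) is added and fluorescence is read over time.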

CC(C)(C)C(=O)OCOC(=O)[C@@H]1N2C(=O)[C@@H](NC(=O)[C@H](N)c3ccccc3)[C@H]2SC1(C)C
outcome [1]: inactive | Potency [2]: inactive

CCCNC(C)(C)COC(=O)c1ccccc1
outcome [1]: inactive | Potency [2]: inactive

O=C1CC[C@@H](C(=O)O)N1
outcome [1]: inactive | Potency [2]: inactive

COc1ccc2cc(CCC(C)=O)ccc2c1
outcome [1]: inactive | Potency [2]: inactive

CCOC(N)=O
outcome [1]: inactive | Potency [2]: inactive

C=CCSCC1Nc2cc(Cl)c(S(N)(=O)=O)cc2S(=O)(=O)N1 (centres undefined)
outcome [1]: inactive | Potency [2]: inactive

CC1CC(OC(=O)c2ccccc2O)CC(C)(C)C1 (centres undefined)
outcome [1]: inactive | Potency [2]: inactive

CC(O)CCCCn1c(=O)c2c(ncn2C)n(C)c1=O (centres undefined)
outcome [1]: inactive | Potency [2]: inactive

CC(=O)NCc1c(I)c(NC(C)=O)c(I)c(C(=O)O)c1I
outcome [1]: inactive | Potency [2]: inactive

CCCCCCCC(=O)OCC(COC(=O)CCCCCCC)OC(=O)CCCCCCC
outcome [1]: inactive | Potency [2]: inactive

Cc1c(I)c(=O)n(-c2ccccc2)n1C
outcome [1]: inactive | Potency [2]: inactive

CCS(=O)(=O)CCn1c([N+](=O)[O-])cnc1C
outcome [1]: inactive | Potency [2]: inactive

Cc1ccsc1C(=CCCN1CCC[C@@H](C(=O)O)C1)c1sccc1C
outcome [1]: inactive | Potency [2]: inactive

CCCCCC(C)N (centres undefined)
outcome [1]: inactive | Potency [2]: inactive

CC(=O)Nc1ccc(OCCOCCOc2ccc(NC(C)=O)cc2)cc1
outcome [1]: inactive | Potency [2]: inactive

N[C@@H](Cc1ccc(O)cc1)C(=O)O
outcome [1]: inactive | Potency [2]: inactive

NC(N)=NS(=O)(=O)c1ccc(N)cc1
outcome [1]: inactive | Potency [2]: inactive

O=C(O)c1ccc(OCCCOc2ccc(C(=O)O)cc2)cc1
outcome [1]: inactive | Potency [2]: inactive

C[N+](C)(C)CC[N+]1(C)Cc2c(Cl)c(Cl)c(Cl)c(Cl)c2C1
outcome [1]: inactive | Potency [2]: inactive

COc1ccc(O)cc1
outcome [1]: inactive | Potency [2]: inactive

O=C(Cn1ccnc1[N+](=O)[O-])NCc1ccccc1
outcome [1]: inactive | Potency [2]: inactive

CCCCCCCCCCCCCCCCN
outcome [1]: inactive | Potency [2]: inactive

CC(=O)N(CC(O)CO)c1c(I)c(C(=O)NCC(O)CO)c(I)c(C(=O)NCC(O)CO)c1I (centres undefined)
outcome [1]: inactive | Potency [2]: inactive

OC[C@@H](O)[C@@H](O)[C@H](O)[C@H](O)CO
outcome [1]: inactive | Potency [2]: inactive

Cc1c(C(=O)NCCO)[n+](=O)c2ccccc2n1[O-]
outcome [1]: inactive | Potency [2]: inactive

CCCCCCCCCCCCCCCCCCO
outcome [1]: inactive | Potency [2]: inactive

CNc1c2c(nn1C)CCCC2
outcome [1]: inactive | Potency [2]: inactive

Cc1cc(OI)c(C(C)C)cc1-c1cc(C(C)C)c(OI)cc1C
outcome [1]: inactive | Potency [2]: inactive

CC(C)c1cc2c(cc1S(=O)(=O)O)[C@@]1(C)CCC[C@@](C)(C(=O)O)[C@@H]1CC2
outcome [1]: inactive | Potency [2]: inactive

O=C(CN1CCNCC1)NC1CCCCC1
outcome [1]: inactive | Potency [2]: inactive

CN1CCN(C(=O)C2CCCCC2)CC1
outcome [1]: inactive | Potency [2]: inactive

Cc1ccc(S(=O)(=O)NC(=O)NC2CCCCC2)cc1
outcome [1]: inactive | Potency [2]: inactive

CCN1CC(CCN2CCOCC2)C(c2ccccc2)(c2ccccc2)C1=O (centres undefined)
outcome [1]: inactive | Potency [2]: inactive

CC(=O)Nc1ccc(C(=O)O)cc1
outcome [1]: inactive | Potency [2]: inactive

CC(=O)Oc1cccc(C)c1
outcome [1]: inactive | Potency [2]: inactive

NC(N)=NCCN1CCCCCCC1
outcome [1]: inactive | Potency [2]: inactive

CCOC(=O)c1cccnc1
outcome [1]: inactive | Potency [2]: inactive

CC(=O)Nc1ccccc1
outcome [1]: inactive | Potency [2]: inactive

CCOc1ccc(C(=O)OCCN(CC)CC)cc1
outcome [1]: inactive | Potency [2]: inactive

O=c1[nH]c(=O)c2ccccc2o1
outcome [1]: inactive | Potency [2]: inactive

NC(=O)NS(=O)(=O)c1ccc(N)cc1
outcome [1]: inactive | Potency [2]: inactive

CC(C)CCCC(C)CCCC(C)CCCCC(C)CCCC(C)CCCC(C)C (centres undefined)
outcome [1]: inactive | Potency [2]: inactive

NC(=O)CC[C@@H](N)C(=O)O
outcome [1]: inactive | Potency [2]: inactive

COc1cc(O)cc(O)c1
outcome [1]: inactive | Potency [2]: inactive

CC(CN(C)C)C(C)(O)Cc1ccc(Cl)cc1 (centres undefined)
outcome [1]: inactive | Potency [2]: inactive

CC(C)=CCC/C(C)=C/CO
outcome [1]: inactive | Potency [2]: inactive

CC(=O)Nc1cccc(O)c1
outcome [1]: inactive | Potency [2]: inactive

OCC(O)CS (centres undefined)
outcome [1]: inactive | Potency [2]: inactive

Cc1cc(C)c(NC(=O)CN(CC(=O)O)CC(=O)O)c(C)c1Br
outcome [1]: inactive | Potency [2]: inactive

Cc1cc(O)cc(C)c1Cl
outcome [1]: inactive | Potency [2]: inactive

COC(=O)c1ccc(O)cc1
outcome [1]: inactive | Potency [2]: inactive

O=C(OOC(=O)c1ccccc1)c1ccccc1
Potency [2]: inactive

O=C(O)Cc1cn(-c2ccccc2)nc1-c1ccc(Cl)cc1
Potency [2]: inactive

c1ccc2[nH]ccc2c1
Potency [2]: inactive

NS(=O)(=O)c1cc(-c2nn[nH]n2)c(NCc2cccs2)cc1Cl
Potency [2]: inactive

CC1CCN(CCCC(=O)c2ccc(F)cc2)CC1
Potency [2]: inactive

CC(C(=O)O)c1ccc2c(c1)Cc1cccnc1O2 (centres undefined)
Potency [2]: inactive

CCN(CC)CCc1nc(-c2ccccc2)no1
Potency [2]: inactive

Cc1c(Cn2ccnc2)c2ccccc2n1CCC(=O)O
Potency [2]: inactive

C[N+]1(C)CCCC(OC(=O)C(O)(c2ccccc2)c2ccccc2)C1 (centres undefined)
Potency [2]: inactive

CC[N+](C)(CC)CCOC(=O)C1c2ccccc2Oc2ccccc21
Potency [2]: inactive

O=C(O)Cn1c(C(=O)Nc2nc(-c3ccccc3Cl)cs2)cc2ccccc21
Potency [2]: 79.4 µM (active)

O=C(O)c1ccc[n+]([O-])c1
Potency [2]: inactive
